Screening results: PubChem BioAssay, National Center for Advancing Translational Sciences (NCATS)
Rows were chosen to be rich in hits. Some 21% of all compounds tested hit in one or more screens of this group.
DT40 TDP1 no CPT = qHTS for Inhibitors of human tyrosyl-DNA phosphodiesterase 1 (TDP1): qHTS in cells in absence of CPT. DT40 Tdp1-/- hTDP1 cells, no CPT, ATP luminescence, 48 h. 15% of 420,000 active. AID 686978, 2013. Potency, µM (highest dose often 46.2 µM), for inactives: top-dose activity change, negative = growth inhibition, usual class: inhibitors; also: potency is read from the fitted curve at half-maximal effect; nearly all actives have a fitted effect of over 55% in size
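Chicken DT40 Tdp1-/- cells complemented with human TDP1, screened without camptothecin (DMSO vehicle only), 400 cells/well. Compounds pin-transferred, cells incubated at 37 °C for at least 48 hr. Growth read as ATP-dependent luminescence (CellTiter-Glo, 30 min at RT).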
RORgamma inh = ROR gamma (mouse) transcription inhibition. P51450. Drosophila S2 Gal4-RORgamma UAS-luciferase reporter, 20 h. Potency, µM (series often up to 53.6 µM), without a hit: top-dose activity change, negative = inhibition, actives largely listed as inhibitors. 5.4% of 310,000 active. AID 2551; also: potency is read from the fitted curve at half-maximal effect; nearly all actives have a fitted effect of over 60% in size
Target sequence (P51450 whole entry, looked up, the tested form may be a part): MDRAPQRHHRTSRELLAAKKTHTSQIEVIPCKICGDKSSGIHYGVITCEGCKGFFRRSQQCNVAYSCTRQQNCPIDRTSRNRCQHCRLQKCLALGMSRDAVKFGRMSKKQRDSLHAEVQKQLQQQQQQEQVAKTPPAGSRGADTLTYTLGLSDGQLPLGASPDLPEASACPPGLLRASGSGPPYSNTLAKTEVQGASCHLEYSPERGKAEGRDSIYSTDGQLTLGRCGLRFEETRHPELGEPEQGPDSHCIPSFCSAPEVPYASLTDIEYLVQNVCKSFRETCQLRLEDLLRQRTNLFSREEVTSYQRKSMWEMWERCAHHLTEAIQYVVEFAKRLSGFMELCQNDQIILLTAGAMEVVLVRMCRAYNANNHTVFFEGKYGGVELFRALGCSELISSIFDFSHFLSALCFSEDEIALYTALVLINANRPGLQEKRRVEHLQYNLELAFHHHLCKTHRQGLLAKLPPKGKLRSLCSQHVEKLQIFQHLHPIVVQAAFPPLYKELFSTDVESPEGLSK
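Stable Schneider cell line, Gal4 DNA-binding domain fused to ROR gamma, UAS-luciferase. Cmpd 1 hr RT → CuSO4 700 uM final → 20 hr RT → luciferase reagent 10 min → luminescence.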
TDP1 cell CPT = DT40-hTDP1 cell growth loss with CPT; AID 686979; Potency, µM (titrated, usually from 46.2 µM), inactives show at the highest dose activity change, negative = growth inhibition, actives largely listed as inhibitors; chicken DT40 Tdp1-/-;hTDP1 cells + 20 nM CPT, ATP luminescence, 48 h; 12% of 420,000 active; also: potency is read from the fitted curve at half-maximal effect; nearly all actives have a fitted effect of over 55% in size
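Cell growth measured by CellTiter-Glo luminescence after a minimum 48 h, 37 C compound exposure with 20 nM CPT in Tdp1-knockout DT40 cells stably expressing hTDP1, seeded 400/well; qHTS titration format.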
ELG1 DNA repair = ELG1-dependent DNA repair inhibition; HEK293T ELG1-luciferase reporter, luminescence, 16 h; DNA damage induced by 5-fluorouridine; Potency, µM (titrated, usually from 46.1 µM), inactives show top-dose activity change, negative = inhibition, hits mostly inhibitors; 2.3% of 330,000 active; also: potency is read from the fitted curve at half-maximal effect; nearly all actives have a fitted effect of over 55% in size
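Quantitative HTS, concentration-response format. 2,000 cells/well co-treated with 5-fluorouridine and compound, 16 hr in 5% CO2 at 37 °C; ONE-Glo luminescence read after 30 min.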
Gal4-VP16 FLuc = inhibits Gal4-VP16 luciferase reporter, ROR gamma counter-screen | Drosophila S2 Gal4-VP16 UAS-luciferase, luminescence, 20 h | 3.5% of 310,000 active | Potency, µM (doses to about 53.6 µM), without a hit: at the highest dose activity, negative = inhibition, most hits filed as inhibitors;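 also: Gal4-VP16 expression switched on by copper sulfate through the metallothionein promoter; potency is read from the fitted curve at half-maximal effect; nearly all actives have a fitted effect of over 50% in size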
IL-1B inflam inh = inflammasome signaling inhibition, IL-1 beta readout; THP-1 LPS/ATP IL-1B secretion, AlphaLISA, 16 h; active compounds read low; activity change, % at 57.5 µM; 4.7% of 360,000 active; in the data active = activity change below about -50%; inconclusive = mostly about -30% to -49%
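THP-1 cells pretreated 1 hr with compounds (up to 57.5 uM final), then stimulated with LPS (250 ng/mL final) plus ATP (1.25 mM final); secreted IL-1B measured by AlphaLISA after 16 hr, decreased signal indicating inhibition.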
Numbers without * were called inactive; ? = inconclusive; . = not tested or not shown; [ ] = remark or other dose. Unless noted, calls follow the shape of the dose curve; as a rule, active = well fitted curve in the direction sought with a large enough effect; inconclusive = small, poorly fitted or top-dose-only effect, or another doubt; inactive = no such curve, though single readings can be large; an effect the other way counts as inactive or inconclusive. % is scaled to controls: 0 for no effect and ±100 for the full control effect.

SMILES | DT40 TDP1 no CPT | RORgamma inh | TDP1 cell CPT | ELG1 DNA repair | Gal4-VP16 FLuc | IL-1B inflam inh
COc1ccc(C(=O)NCc2nnc(SCC(=O)Nc3cc(Cl)ccc3OC)o2)cc1 | -12% | 11% | -5% | 8% | -4% | -4
C=CCOC(=O)C(C#N)c1nc2ccccc2nc1N1CCC(C(=O)OCC)CC1 (stereo not drawn) | 18µM* | -13%[0.365 µM] | ? | ? | . | -17
Cc1ccc(S(=O)(=O)/N=C(/Nc2c(C)cccc2C)c2ccccc2)cc1 | 1.6µM* | . | -69% | -2% | . | -6
O=[N+]([O-])c1ccccc1-c1cc(-c2ccccc2O)n[nH]1 | ? | ? | ? | ? | ? | -74*
O=c1[nH]c(CSc2nnnn2-c2ccc(Cl)cc2)nc2ccccc12 | ? | -36% | -27% | -14% | -6% | 54
Cc1ccc(Cn2cnc3c(cnn3C(C)(C)C)c2=O)cc1 | 13µM* | -28% | 26µM* | 16µM* | ? | -17
O=P(c1ccccc1)(c1ccccc1)c1cc(Br)cc(Br)c1OCCO | ? | -13% | -4% | 0% | 4% | -56*
COc1ccc(C(=O)N/C(=C\c2cccc3ccccc23)C(=O)N2CCN(C)CC2)cc1 | 18µM* | . | ? | ? | . | ?
O/N=C/c1ccccc1OCc1ccccc1Cl | -18% | -18% | 1% | ? | -5% | -27
Cc1ccc(CNC(=O)C2CCCCC2C(=O)O)cc1 (stereo not drawn) | -21% | 2% | -16% | -5% | 18% | -4
CCOC(=O)C1CCN(C2CC(=O)N(c3cccc(Cl)c3)C2=O)CC1 (stereo not drawn) | -4% | -117% | 0% | 3% | 11% | -8
CC(C)Cn1c(CCCNC(=O)c2ccco2)nc2ccccc21 | ? | -24% | -65% | 16% | -17% | 0
CCc1ccc(N2CN(CCc3ccccc3)CNC2=S)cc1 | 29µM* | 1.3µM* | ? | 0% | 6.3µM* | 18
CCOC(=O)C1=C(C)N=C2c3ccccc3C(=O)C2C1c1ccc(C)cc1 (stereo not drawn) | ? | ? | ? | ? | ? | 10
Cc1ccccc1Cn1c(C(C)O)nc2ccccc21 (stereo not drawn) | ? | -11% | ? | -8% | -2% | 2
CCOC(=O)CNC(=O)CSc1ccc(-c2nc3ccccc3[nH]2)cn1 | ? | ? | -19% | 1% | 13% | ?
Cc1ccc(NC(=O)COC(=O)CCc2ccc(S(=O)(=O)N3CCOCC3)cc2)cc1F | -9% | -8% | 0% | 9% | -10% | 10
CC(C)[C@H](NC(=O)Nc1ccc(Oc2ccccc2)cc1)C(=O)O | 13µM* | 12%[10 µM] | 12µM* | 13% | 2% | 17
CC(C)CN(C(=O)COC(=O)CCSc1ccc(Cl)cc1)c1c(N)n(Cc2ccccc2)c(=O)[nH]c1=O | 18µM* | . | ? | . | . | 2
CCOCCCNC(=O)C(c1ccccc1)N(Cc1cccs1)C(=O)CNC(=O)c1ccccc1 (stereo not drawn) | ? | 31% | ? | ? | -7% | -2
CCN(CC)S(=O)(=O)c1ccc(-c2cc(C(=O)OC)sc2C(F)(F)F)cc1 | 18µM* | ? | -30% | -11% | 2% | -21
COc1ccc(CN2CCCC(CO)(Cc3cccc(Cl)c3)C2)cc1OC (stereo not drawn) | 21µM* | 6% | -29% | -13% | 4% | -9
O=C(CCCc1nc(-c2ccc(Cl)cc2)no1)NC1CCCC1 | 8.2µM* | -3% | 8.2µM* | ? | -7% | -6
CCN(C(=O)c1ccco1)c1nc(-c2ccc(OC)cc2)cs1 | ? | 52% | -6% | ? | -6% | 5
Cc1ccc(/C=C/c2nc3ccccc3[nH]2)cc1 | 13µM* | . | 10µM* | . | . | .
